According to PubChem BioAssay AID624296 (National Center for Advancing Translational Sciences (NCATS), 2012):
Screen size: about 350,000 compounds; about 9,900 (2.8%) were called active. Inconclusive results (about 15%) are left out. The full list was thinned out, with actives kept by preference. A number with no mark means an inactive call. Calls come from the whole dose curve; as a rule, active = well fitted activation curve with a large enough effect; inconclusive = small, poorly fitted or top-dose-only effect; inactive = no such curve, though single readings can be large or run the other way.
Potency is the fitted concentration of half-maximal effect.

Assay: A quantitative high throughput screen for small molecules that induce DNA re-replication in MCF 10a normal breast cells. For activity, positive = re-replication: % of control where 0% means no effect. Note: nearly all actives have a fitted effect of over 50% in size.
Details: MCF 10A DNA re-replication, Hoechst nuclear intensity, 48 h; series mostly up to 46.1 µM; activity, positive = re-replication: at the top concentration
From the text: H Molecular Libraries Probe Production Network [MLPCN]
NIH Chemical Genomics Center [NCGC]
Assay Provider: Melvin DePamphilis, NICHD, NIH
Eukaryotic cells normally restrict genome duplication to once per cell division. When this process is aberrant, DNA re-replication occurs when cells reinitiate DNA replication before the first round of replication is complete. DNA re-replication induces the DNA damage response, arrests cell proliferation, and triggers apoptosis. The cell cycle components cyclin A, Cdt-1, Cdc6 and geminin are critical regulators of this process and their misregulation results in DNA re-replication in normal and cancer cells. To identify compounds that induce re-replication in normal cells, an image-based assay was used to measure DNA content of nuclei, as detected by the fluorescent DNA binding dye, Hoechst. Cell nuclei were imaged by a fluorescence scanning plate imager and compounds that induce DNA re-replication were identified by the increase of nuclei with elevated fluorescence intensity
For screening, 250 cells in 5 uL/well were dispensed into black clear 1536-well plates (Aurora) using a solenoid-based dispenser. Following transfer of 23 nL compound or DMSO vehicle by a pin tool, the plates were incubated 48 hr at 37 C and 5% CO2. After addition of 1 uL/well Hoescht stain, the plates were incubated 40 min at 37 C, 5% CO2 and total intensity of fluorescent objects (nuclei) were enumerated by an Acumen Explorer Ex3 (TTP LabTech) fluorescence scanning plate imager (405 nm excitation, 500-530 nm emission).
Keywords: NIH Roadmap, MLPCN, MLI, MLSMR, qHTS, NCGC, DNA replication, cancer
For `N#CCC(=O)N/N=C/c1ccc(SCC(=O)Nc2ccccc2)o1`, the “activity, positive = re-replication” value was -2.9%. With `COc1ccc(/C=C2/CCCc3ccccc3C2=O)cc1` the Potency was 1640 nM (active). In the case of `COc1ccc(-c2cc(C(=O)N(C)Cc3ccccc3)c3ccccc3n2)cc1`, the Potency is reported as 3660 nM (active). With `CCCn1c(C(C)Nc2nc(-c3ccc(C)cc3)cs2)nc2cc(Cl)c(N3CCCCC3)cc21` (stereo not given) the “activity, positive = re-replication” value was -30.3%. For `O=C(CCc1ccccc1Cl)Nc1ccc(S(=O)(=O)Nc2nccs2)cc1`, the “activity, positive = re-replication” value was -2.12%. For `CNC(=S)NNC(=O)c1oc2nc(-c3ccccc3)cc(-c3ccco3)c2c1N`, the “activity, positive = re-replication” value was 21.2%. In the case of `CN(CC(=O)Nc1ccc(C(N)=O)cc1)S(=O)(=O)c1ccc2c(c1)OCCO2`, the “activity, positive = re-replication” value is reported as -1.22%. With `CCOC(=O)c1ccccc1NS(=O)(=O)c1c(C)nc2sccn2c1=O` the “activity, positive = re-replication” value was -0.74%. With `COc1ccccc1-c1nn(Cc2ccccc2)cc1C(=O)N1CCN(c2ncccn2)CC1` the “activity, positive = re-replication” value was 13.2%. With `O=c1c2cc(Br)ccc2nc(-c2cccc(Cl)c2)n1O` the Potency was 2910 nM (active). With `O=C1C=CN2CCCC2CC1` (stereo not given) the “activity, positive = re-replication” value was 3.86%. With `CC(Oc1ccc2c(-c3ccccc3)cc(=O)oc2c1)C(=O)NC(Cc1c[nH]c2ccccc12)C(=O)O` (stereo not given) the “activity, positive = re-replication” value was -19.5%. With `CSCCC(NC(=O)COc1ccccc1)C(=O)N(C)CC(=O)Nc1ccc(C)cc1` (stereo not given) the “activity, positive = re-replication” value was 1.63%. In the case of `Nc1ncnc2c1ncn2[C@@H]1O[C@H](CNS(=O)(=O)c2ccc(-c3ccno3)s2)[C@@H](O)[C@H]1O`, the “activity, positive = re-replication” value is reported as -2.41%. For `COc1ccc(CN(C)C(=O)c2cc(-c3ccc(C)cc3C)nc3ccccc23)c(OC)c1OC`, the Potency was 23100 nM (active). In the case of `CC1CCC(CN2CCN=C2N(C)C)CC1` (stereo not given), the “activity, positive = re-replication” value is reported as 2.36%. In the case of `CSc1nc2ccccc2c(=O)n1Cc1ccc(F)cc1`, the “activity, positive = re-replication” value is reported as -0.253%. In the case of `Cc1c(C(=O)Nc2cccc(S(=O)(=O)N3CCOCC3)c2)oc2ccccc12`, the “activity, positive = re-replication” value is reported as 4.39%. For `O=C1CCCc2c1nc(-c1cccc(Cl)c1)n2O`, the Potency was 1460 nM (active). In the case of `CCOc1ccccc1C1C(C(=O)OC)=CN(C)C=C1C(=O)OC`, the Potency is reported as 14600 nM (active). For `CC1CCCCC1NC(=O)COC(=O)Cc1ccc(Cl)cc1` (stereo not given), the “activity, positive = re-replication” value was -4.72%. With `CCN(C(=O)CSc1nnnn1-c1ccc(OC)cc1)C1CCS(=O)(=O)C1` (stereo not given) the “activity, positive = re-replication” value was 5%. In the case of `COc1ccc(S(=O)(=O)N2CCN(CC(=O)N3c4ccccc4CC3C)CC2)cc1OC` (stereo not given), the “activity, positive = re-replication” value is reported as 6.54%. In the case of `Cc1cc(C)cc(NC(=O)C(c2ccccc2)N2CCN(CC(=O)N3CCCC3)CC2)c1` (stereo not given), the “activity, positive = re-replication” value is reported as 0.469%. For `CCCOC(=O)c1[nH]c2c(c1C)C(=O)CC(c1cccs1)C2` (stereo not given), the Potency was 206 nM (active). For `CN(C)c1ccc(CSc2ccccc2)cc1`, the “activity, positive = re-replication” value was 0.453%. With `CCCNC(=S)NC1CC2CCCC(C1)N2CC(C)C` (stereo not given) the Potency was 14600 nM (active). For `O=C(O)c1ccc(Cn2cnc3c(=S)nc[nH]c32)cc1`, the “activity, positive = re-replication” value was 0.877%. With `Cc1ccc(CN2C(=O)N/C(=C/c3cc(C)n(-c4ccccn4)c3C)C2=O)cc1` the “activity, positive = re-replication” value was 3.85%. With `COc1ccc(S(=O)(=O)N2CCOCC2)cc1NC(=O)CC1CC2CCC1C2` (stereo not given) the “activity, positive = re-replication” value was -6.11%. With `COc1cc(/C=C/C(=O)OCC(=O)c2ccccc2)cc(OC)c1OC` the “activity, positive = re-replication” value was -2.78%. With `Cc1cccc2cc3c(N)c(C(=O)N4CCCc5ccccc54)sc3nc12` the Potency was 1300 nM (active). In the case of `O=C(c1cc(=O)c2ccccc2o1)N1CCN(c2ccccc2)CC1`, the “activity, positive = re-replication” value is reported as -1.76%. In the case of `COc1cc2c(cc1CNC[C@H]1O[C@@H](n3cnc(C(N)=O)n3)[C@H](O)[C@@H]1O)OCO2`, the “activity, positive = re-replication” value is reported as -5.16%. For `O=C(/C=C/c1ccccc1[N+](=O)[O-])OC1CCCCC1=O` (stereo not given), the “activity, positive = re-replication” value was -9.38%. For `O=S(=O)(NCc1ccc(Cl)cc1Cl)c1cccs1`, the “activity, positive = re-replication” value was -8.83%. With `C=C(C)CNc1cc(S(=O)(=O)N2CCOCC2)ccc1Oc1ccccc1` the “activity, positive = re-replication” value was 1.46%. With `CCOC(=O)C1(Cc2cccc(OC)c2)CCN(C(C)CC(C)(C)O)CC1` (stereo not given) the “activity, positive = re-replication” value was 0.346%. For `Cc1cccc(NC(=O)c2sc(-c3ccccc3)nc2-c2ccc([N+](=O)[O-])cc2)c1`, the “activity, positive = re-replication” value was -1.51%. For `Cc1ccc(-c2n[nH]c(=S)n2/N=C/c2cc3c(cc2[N+](=O)[O-])OCO3)cc1`, the “activity, positive = re-replication” value was 12.5%. In the case of `Cc1nn(-c2ccccc2)c(C)c1/C=C/C(=O)OC(C)C(N)=O` (stereo not given), the “activity, positive = re-replication” value is reported as 1.07%. In the case of `O=C(CNC(=O)c1ccco1)NNC(=O)c1ccc(Br)cc1`, the “activity, positive = re-replication” value is reported as -8.12%. In the case of `COC(=O)c1ccc(CSc2nnc(N)s2)o1`, the “activity, positive = re-replication” value is reported as 2.09%. With `COc1ccc(NC(=O)CSc2nnc(C3CC3)n2C)cc1S(=O)(=O)N1CCCCC1` the “activity, positive = re-replication” value was -2.92%. For `c1ccc(-c2c[nH]c(-c3ccccc3)c2)cc1`, the “activity, positive = re-replication” value was 18.5%. For `CSc1nnc(NC(=O)c2nc(S(=O)(=O)Cc3ccc(C)cc3)ncc2Cl)s1`, the Potency was 1160 nM (active). In the case of `Cc1c(C(=O)N2CCCc3ccccc32)oc2ccccc12`, the “activity, positive = re-replication” value is reported as 2.24%. In the case of `COc1ccccc1C(=O)N(C1=NC(C)CS1)c1ccc(Cl)cc1` (stereo not given), the “activity, positive = re-replication” value is reported as -0.302%. In the case of `COC(=O)C1=CO[C@@H](O[C@@H]2O[C@H](CO)[C@@H](O)[C@H](O)[C@H]2O)C2C1C[C@H](O)[C@@H]2C` (stereo not given in full), the “activity, positive = re-replication” value is reported as 3.4%. For `CCOc1cccc2cc(C(=O)OCC(=O)Nc3c(C)cccc3CC)c(=O)oc12`, the “activity, positive = re-replication” value was -4.55%.
